# Data published in PubChem BioAssay (NCATS).
# Results filed as inconclusive are left out. Unmarked numbers belong to inactive results. The source made the active and inactive calls. Calls come from the whole dose curve; as a rule, active = well fitted inhibition curve with a large enough effect; inconclusive = small, poorly fitted or top-dose-only effect, or effect the other way; inactive = flat fitted curve, though single readings scatter.
# Target: ATP-dependent 6-phosphofructokinase (Trypanosoma brucei brucei) (UniProt O15648)
# Test: qHTS Validation Assay to Find Inhibitors of T. brucei phosphofructokinase (AID 485368)
# Settings: T. brucei PFK enzyme assay, qHTS 7-point titration; series mostly up to 57.5 µM; activity change, negative = inhibition: at the top concentration
# Source text: NIH Molecular Libraries Probe Production Network [MLPCN]
# NIH Chemical Genomics Center [NCGC]
# PI Name: Malcolm Walkinshaw, University of Edinburgh
# Various species of the protozoan family Trypanosomatidae are responsible for a range of serious human diseases in tropical and subtropical areas of the world. […] Many of the disorders caused by trypanosomatids are fatal if left untreated, but most currently used drugs are inefficient and toxic.
# Oxidative metabolism involving the mitochondrial tricarboxylic acid cycle and oxidative phosphorylation are repressed in these parasites, and recent RNA interference (RNAi) experiments have shown that even partial depletion of certain individual glycolytic enzymes can lead to the death of cultured parasites. One such glycolytic enzyme, phosphofructokinase (PFK), catalyzes the formation of fructose-1,6-bisphosphate (F1,6BP) and ADP from fructose-6-phosphate (F6P) and ATP, and in many metabolic circumstances makes an important contribution to the control of flux through the glycolytic pathway. As a specific glycolytic target, PFK is particularly attractive as it catalyzes the first irreversible step in glycolysis, and structural and kinetic studies have shown very substantial and essential differences from corresponding host enzymes, allowing for the discovery of parasite-selective inhibitors.
# The goal of this screen is to find small-molecule inhibitors of T. brucei PFK using a biochemical assay that measures PFK activity as a function of ADP production. A luminescence-based assay for T. brucei PFK activity has been developed which uses luciferase to detect production of ADP. Traditional luciferase-based nucleotide detection reagents rely on ATP production as a direct substrate for the luciferase reaction; however, PFK catalyzes the transfer of a phosphate from ATP to F6P, resulting in the net depletion of ATP. To directly measure the ADP product of the PFK reaction, we used the ADP-Glo detection kit (Promega), which utilizes two separate reactions to 1) deplete all remaining uncatalyzed ATP and 2) convert all remaining ADP to ATP, which is then detected through a traditional luciferase-coupled reaction. Compounds were screened as a concentration-titration series that ranged from 57 uM to 0.7 nM.
# NCGC Assay Protocol Summary:
# Substrate buffer was dispensed into white, solid 1536-well plates at 3uL/well in 0.1M triethanolamine (TEA) buffer, pH 8.0, containing final concentrations of 5 mM MgCl2, 0.01% Tween20, 0.5 mM fructose-6-phosphate (F6P) and 0.1mM ATP. Then, 23 nL of compounds or DMSO were delivered to each well using a pin tool. One uL T. brucei PFK (0.1M TEA, 0.01% Tween20, 0.1% bovine serum albumin (BSA) and 1.25nM PFK, final concentrations) was then dispensed, and plates were incubated at room temperature for 45 min. The luminescent detection reagent, ADP-Glo (Promega), was then added in two steps: the first reagent, ADP-Glo (which converts remaining uncatalyzed ATP), was added at 2.5uL/well and incubated for ten minutes at room temperature, and the second component, Kinase Detection reagent (which converts ADP to ATP as a substrate for luciferase-based luminescence), was added immediately after at 5uL/well, followed by one final ten minute room temperature incubation. The plates were measured on a ViewLux plate reader for luminescent signal using a clear filter with a one second exposure. The %Activity was determined from the corrected luminescence values. As no specific T. brucei PFK inhibitors have been identified in the literature, 1x (1.25nM) and 0x PFK enzyme controls (untreated) were included to normalize %Activity of identified inhibitors; 0x enzyme values corresponded to 100%Activity (full inhibition), while 1x PFK enzyme values were used to normalize 0%Activity (no inhibition).
# Concentration-response curves were fitted to the signals arising from the resulting luminescence. […]
# ATP-dependent 6-phosphofructokinase (Trypanosoma brucei brucei), sequence (O15648 whole entry, looked up): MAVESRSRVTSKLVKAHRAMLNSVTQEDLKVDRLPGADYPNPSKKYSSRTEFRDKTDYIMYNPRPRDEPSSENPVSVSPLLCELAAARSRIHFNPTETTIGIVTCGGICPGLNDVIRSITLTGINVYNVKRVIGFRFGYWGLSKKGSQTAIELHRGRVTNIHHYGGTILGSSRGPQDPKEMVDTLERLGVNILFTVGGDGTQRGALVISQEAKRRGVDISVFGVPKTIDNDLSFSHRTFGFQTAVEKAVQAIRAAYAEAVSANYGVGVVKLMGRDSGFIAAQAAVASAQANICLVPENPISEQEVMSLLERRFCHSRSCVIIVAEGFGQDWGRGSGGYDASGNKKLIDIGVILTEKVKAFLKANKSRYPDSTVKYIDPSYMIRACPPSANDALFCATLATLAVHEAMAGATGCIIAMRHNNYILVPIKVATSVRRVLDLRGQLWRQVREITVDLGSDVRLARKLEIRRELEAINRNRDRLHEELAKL
SMILES,outcome,"activity change, negative = inhibition [%]"
COc1ccc2c(c1OC)C(=O)O[C@@H]2[C@H]1c2c(cc3c(c2OC)OCO3)CCN1C,inactive,
CCCCCCCC/C=C\CCCCCCCC(=O)NCc1ccc(O)c(OC)c1,inactive,
CCN(CC)CCNC(=O)c1ccc(NC(C)=O)cc1,,11
CCCCNC(=O)NS(=O)(=O)c1ccc(C)cc1,inactive,
CN1C(=O)CC[C@H]1c1cccnc1,inactive,
C[N+](C)(C)CCOC(=O)CCC(=O)OCC[N+](C)(C)C,inactive,
CCN1CCC[C@H]1CNC(=O)c1c(O)c(Cl)cc(Cl)c1OC,inactive,
CCO/C([O-])=N/c1c[n+](N2CCOCC2)no1,,12.2
Cc1nc2ccccn2c(=O)c1CCN1CCC(C(=O)c2ccc(F)cc2)CC1,inactive,
CC(C)[N+](C)(CCOC(=O)C1c2ccccc2Oc2ccccc21)C(C)C,inactive,
CNC1(C)C2CCC(C2)C1(C)C (stereo not given),inactive,
C[C@]12CCC(=O)C=C1CC[C@@H]1[C@@H]2CC[C@@]2(C)[C@H]1CC[C@]2(O)C(=O)CO,inactive,
COc1ccc(CN(CCN(C)C)c2ccccn2)cc1,inactive,
Brc1c(NC2=NCCN2)ccc2nccnc12,inactive,
CNCCC(Oc1ccccc1OC)c1ccccc1 (stereo not given),inactive,
C[C@]12CCC(=O)C=C1CC[C@@H]1[C@@H]2C(=O)C[C@@]2(C)[C@H]1CC[C@]2(O)C(=O)CO,inactive,
CCCNC(C)C(=O)Nc1ccccc1C (stereo not given),inactive,
CN(C)C(=O)Oc1cccc([N+](C)(C)C)c1,inactive,
O=C(O)CN(CCOCCOCCN(CC(=O)O)CC(=O)O)CC(=O)O,inactive,
CCc1c(C)[nH]c2c1C(=O)C(CN1CCOCC1)CC2 (stereo not given),inactive,

SMILES,outcome,"activity change, negative = inhibition [%]"
COCC(=O)O[C@]1(CCN(C)CCCc2nc3ccccc3[nH]2)CCc2cc(F)ccc2[C@@H]1C(C)C,inactive,
CCOC(=O)c1cnc2c(cnn2CC)c1NN=C(C)C,inactive,
C#CCN(C)CCCOc1ccc(Cl)cc1Cl,inactive,
NC(Cc1ccc(Cl)cc1)C(=O)O (stereo not given),inactive,
CN(C)C(=O)Oc1ccc[n+](C)c1,,11.7
O=c1[nH]c(=O)n([C@H]2C[C@H](O)[C@@H](CO)O2)cc1Br,inactive,
C[C@@H](O)[C@H]1C(=O)N2C(C(=O)O)=C(SCCN=CN)C[C@H]12,inactive,
O=C(O)CP(=O)(O)O,inactive,
N[C@@H](COP(=O)(O)O)C(=O)O,,10
CC(=O)Nc1nnc(S(N)(=O)=O)s1,inactive,
NC(N)=N/N=C/c1c(Cl)cccc1Cl,inactive,
COc1ccc([C@@H]2Sc3ccccc3N(CCN(C)C)C(=O)[C@@H]2OC(C)=O)cc1,,16.5
Cc1ccc(=O)n(-c2ccccc2)c1,inactive,
NC(N)=NC(=O)Cc1c(Cl)cccc1Cl,inactive,
CCCN(CCC)C(=O)C(CCC(=O)O)NC(=O)c1ccccc1 (stereo not given),inactive,
CC(C)NCC(O)c1cc(O)cc(O)c1 (stereo not given),inactive,
CN(C)CCN(Cc1cccs1)c1ccccn1,inactive,
CCN(Cc1ccncc1)C(=O)C(CO)c1ccccc1 (stereo not given),inactive,
CCOC(=O)C1=C(C)NC(C)=C(C(=O)OC)C1c1cccc(Cl)c1Cl (stereo not given),inactive,
CCC(=O)c1ccc2c(c1)N(CCCN(C)C)c1ccccc1S2,inactive,
